From PubChem BioAssay AID720595 (Broad Institute, 2013)
Potency and affinity values are given separately. A number with no mark means an inactive call.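 How the source made its calls: active means every repeat test gives a fitted half-maximal cytotoxic concentration no higher than twice the top valid dose; inconclusive means repeats disagree, or a flat partial loss or poor fit; inactive means the rest, including signal rising instead.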

Assay: HEK293T cell cytotoxicity, dose response, cytotoxicity control, CellTiter-Glo luminescence, dry powder, set 2 (AID 720595)
Conditions: HEK293T viability, ATP luminescence, 72 h; series mostly up to 26 µM; activity change, negative = cytotoxicity: at the top concentration

Structure (SMILES) | activity change, negative = cytotoxicity [%]
O=C(Nc1nc(-c2ccccn2)cs1)c1ccc(S(=O)(=O)N2CCOCC2)cc1 | 13.6
Cc1ccc(C(=O)Nc2nc(-c3ccccn3)cs2)cc1S(=O)(=O)N1CCOCC1 | 3.37
CC1CCN(S(=O)(=O)c2ccc(C(=O)Nc3nnc(-c4ccno4)o3)cc2)CC1 | 8.24
O=C(Nc1nnc(C2=COCCO2)o1)c1ccc(S(=O)(=O)N2CCCCC2)cc1 | -13.1
Cc1cccc(NC(=O)CSc2ccc(-c3ccccn3)nn2)c1C | -22
Cc1nnc(NC(=O)c2ccc(S(=O)(=O)N3CCCCC3)cc2)o1 | 3.22
O=C(CSc1ccc(-c2ccccn2)nn1)Nc1nccs1 | -2.19
Cc1c(C(=O)N(C)C)sc2nc(-c3ccccn3)[nH]c(=O)c12 | -16.1
O=C(CSc1ccc(-c2ccccn2)nn1)NC1CCCCC1 | -7.59
CC(C)Cc1nnc(NC(=O)c2cccc(S(=O)(=O)N3CCOCC3)c2)s1 | -10.6
Cc1ccc(S(=O)(=O)CCc2nnc(NC(=O)c3ccccc3)s2)cc1 | 3.04
Cc1ccc(C(=O)Nc2nc(-c3ccccc3)cs2)o1 | -2.19
CC1CC(C)CN(S(=O)(=O)c2ccc(C(=O)Nc3nnc(C4=COCCO4)o3)cc2)C1 (stereo not drawn) | 10.9
O=C(Nc1nc(-c2ccncc2)cs1)c1cccc(S(=O)(=O)N2CCOCC2)c1 | -2.67
O=C(Nc1nc(-c2ccncc2)cs1)c1ccco1 | 5.54
CC1CCN(S(=O)(=O)c2ccc(C(=O)Nc3nnc(C4CC4)o3)cc2)CC1 | -30.8
Nc1nc(-c2ccccn2)nc(N)c1Cc1ccc(Cl)cc1Cl | -26.5
COc1ccc(-c2nnc(NC(=O)c3ccc(S(=O)(=O)N4CCC(C)CC4)cc3)o2)cc1 | 0.53
